# Activity calls are given as the source filed them.
# How the values were obtained:
# [1] = test system: Plasmodium falciparum Sir2 (PF13_0152, Sir2A); test: Plasmodium falciparum Sir2A binding compounds – biochemical, small-molecule microarray, 635 nm fluorescence, primary screen (AID 1098); details: fluorescence 635 nm, higher = more signal;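 note: score merges spot fluorescence intensity with its signal-to-noise ratio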
# [2] = probe aDKK1 binding to arrayed compounds – biochemical, biotinylated probe, 635/667 nm fluorescence, primary screen (AID 1099); details: small-molecule microarray, higher = more signal;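 note: score merges 667nm spot fluorescence with signal to noise across triplicate slides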
# [3] = probe aCHRDL2 binding to arrayed compounds – biochemical, biotinylated probe, 635/667 nm fluorescence, primary screen (AID 1100); details: small-molecule microarray, higher = more signal
# [4] = change in splice reporter luminescence, either direction, cell-based, HEK293, spliceosome inhibition project, primary screen (AID 1101); details: HEK293 splicing luciferase reporter, 24 h, higher = more signal, called active from +8 up or from −8 down;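 note: HEK293 cells carrying a splicing-competent luciferase reporter gene; test concentration not given here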
# [5] = target: Fibroblast growth factor 10 (Homo sapiens) (UniProt O15520); test: compounds binding fibroblast growth factor 10 – biochemical, small-molecule microarray, 635 nm fluorescence, primary screen (AID 1102); details: FGF10 binding, fluorescence 635 nm, higher = more signal
# Chain of Fibroblast growth factor 10 (Homo sapiens) (O15520 whole entry, looked up): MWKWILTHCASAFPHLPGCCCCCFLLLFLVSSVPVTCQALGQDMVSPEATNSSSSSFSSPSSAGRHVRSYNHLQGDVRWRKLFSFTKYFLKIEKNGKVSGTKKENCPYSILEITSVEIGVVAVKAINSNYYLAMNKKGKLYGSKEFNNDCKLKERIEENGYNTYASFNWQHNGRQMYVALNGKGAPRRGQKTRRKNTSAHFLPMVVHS
# [6] = test system: glycogen synthase kinase-3 (GSK3A per assay name; protocol says GSK3B); test: compounds binding glycogen synthase kinase-3 – biochemical, small-molecule microarray, 635 nm fluorescence, GSK3A, primary screen (AID 1103); details: fluorescence 635 nm, higher = more signal; note: the record names both GSK3A and GSK3B
# [7] = target: Epidermal growth factor receptor (Homo sapiens) (UniProt P00533); test: compounds binding epidermal growth factor receptor – biochemical, small-molecule microarray, 635 nm fluorescence, primary screen (AID 1104); details: EGFR binding, higher = more signal;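 note: score merges 667 nm emission intensity with spot signal to noise over triplicate slides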
# Chain of Epidermal growth factor receptor (Homo sapiens) (P00533 whole entry, looked up): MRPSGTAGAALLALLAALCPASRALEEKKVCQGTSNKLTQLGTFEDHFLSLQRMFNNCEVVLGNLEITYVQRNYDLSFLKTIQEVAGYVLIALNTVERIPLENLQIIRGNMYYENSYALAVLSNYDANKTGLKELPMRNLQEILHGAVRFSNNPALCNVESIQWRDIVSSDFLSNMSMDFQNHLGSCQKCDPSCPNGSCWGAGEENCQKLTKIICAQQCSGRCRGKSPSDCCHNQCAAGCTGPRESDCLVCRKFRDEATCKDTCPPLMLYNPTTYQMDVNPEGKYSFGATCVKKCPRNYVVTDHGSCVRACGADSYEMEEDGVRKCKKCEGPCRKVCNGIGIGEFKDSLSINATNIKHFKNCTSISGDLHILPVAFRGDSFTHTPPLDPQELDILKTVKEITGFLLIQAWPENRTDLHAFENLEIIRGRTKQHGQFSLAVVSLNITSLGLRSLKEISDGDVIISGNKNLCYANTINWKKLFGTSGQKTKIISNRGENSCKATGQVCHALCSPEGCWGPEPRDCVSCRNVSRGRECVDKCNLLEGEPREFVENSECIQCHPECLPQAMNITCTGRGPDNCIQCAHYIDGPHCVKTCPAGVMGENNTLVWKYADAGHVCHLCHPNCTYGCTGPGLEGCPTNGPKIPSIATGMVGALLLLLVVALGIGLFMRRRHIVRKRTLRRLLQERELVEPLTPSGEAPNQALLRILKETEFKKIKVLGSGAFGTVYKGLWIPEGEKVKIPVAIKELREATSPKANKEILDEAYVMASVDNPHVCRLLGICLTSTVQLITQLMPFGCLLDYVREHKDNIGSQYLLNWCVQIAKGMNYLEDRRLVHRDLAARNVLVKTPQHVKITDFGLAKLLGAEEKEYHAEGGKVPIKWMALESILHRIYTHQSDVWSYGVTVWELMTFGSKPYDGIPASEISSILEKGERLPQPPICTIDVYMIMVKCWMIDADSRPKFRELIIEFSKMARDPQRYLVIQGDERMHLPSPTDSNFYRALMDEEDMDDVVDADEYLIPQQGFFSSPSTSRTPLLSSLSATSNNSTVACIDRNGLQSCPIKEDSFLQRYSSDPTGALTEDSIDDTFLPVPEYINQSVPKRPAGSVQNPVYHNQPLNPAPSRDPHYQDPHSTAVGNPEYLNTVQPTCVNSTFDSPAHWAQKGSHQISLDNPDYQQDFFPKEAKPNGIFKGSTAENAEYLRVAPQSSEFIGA
# [8] = target: Follistatin-related protein 3 (Homo sapiens) (UniProt O95633); test: compounds binding follistatin-related protein 3 – biochemical, small-molecule microarray, 635 nm fluorescence, primary screen (AID 1105); details: FSTL3 binding, higher = more signal;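 note: score merges emission near 667 nm and signal to noise per printed spot across three slides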
# Chain of Follistatin-related protein 3 (Homo sapiens) (O95633 whole entry, looked up): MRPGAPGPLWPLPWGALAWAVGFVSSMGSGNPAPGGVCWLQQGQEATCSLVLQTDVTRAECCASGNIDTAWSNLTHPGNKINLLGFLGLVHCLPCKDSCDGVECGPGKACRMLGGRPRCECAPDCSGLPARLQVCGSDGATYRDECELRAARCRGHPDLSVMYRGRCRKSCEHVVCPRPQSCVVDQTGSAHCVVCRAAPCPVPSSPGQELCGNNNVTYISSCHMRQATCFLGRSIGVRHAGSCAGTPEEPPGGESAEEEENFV
# [9] = target: Dickkopf-related protein 1 (Homo sapiens) (UniProt O94907); test: small molecules binding DKK1 protein – biochemical, small-molecule microarray, 635 nm fluorescence scan, primary screen (AID 1106); details: higher = more signal;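 note: score merges emission near 667 nm with signal to noise over three replicate slides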
# Chain of Dickkopf-related protein 1 (Homo sapiens) (O94907 whole entry, looked up): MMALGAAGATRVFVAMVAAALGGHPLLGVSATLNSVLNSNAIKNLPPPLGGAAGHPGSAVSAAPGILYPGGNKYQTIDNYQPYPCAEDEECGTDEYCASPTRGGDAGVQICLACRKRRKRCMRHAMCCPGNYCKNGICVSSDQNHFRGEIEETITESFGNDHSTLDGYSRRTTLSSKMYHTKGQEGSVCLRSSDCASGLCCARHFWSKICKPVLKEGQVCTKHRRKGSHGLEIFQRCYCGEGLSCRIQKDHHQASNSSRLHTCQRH
# [10] = test system: Inhibin beta A chain (activin A); test: small molecules binding activin A – biochemical, small-molecule microarray, 635 nm fluorescence scan, primary screen (AID 1107); details: INHBA, higher = more signal;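 note: mouse activin A protein probed at 4.33 µg/mL on printed slides; score merges bound-protein fluorescence near 667 nm with spot signal-to-noise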
# [11] = test system: Human papillomavirus type 1a protein E7 (residues 44-93); test: small molecules binding HPV E7 44-93 – biochemical, small-molecule microarray, residues 44-93, 635 nm fluorescence, primary screen (AID 1108); details: fluorescence 635 nm, higher = more signal;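 note: E7 fragment applied at 1 µg/mL in TBST for 1 h at 4 C; score combines spot fluorescence with its signal to noise ratio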
# [12] = hepatitis C replication reporter changes, two-sided – Huh7 cells, luciferase reporter, HCV replication inhibitor project, primary screen (AID 1109); details: Huh7 HCV replicon luciferase reporter, 48 h; higher = more signal;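 note: huh7 hepatoma cells harbouring a luciferase neomycin HCV replicon reporter; luciferase luminescence as measure of HCV replicon replication; test concentration not given here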
# [13] = target: Left-right determination factor 2 (Homo sapiens) (UniProt O00292); test: small molecules binding LEFTY2 protein – biochemical, small-molecule microarray, 635 nm fluorescence scan, primary screen (AID 1110); details: higher = more signal
# Chain of Left-right determination factor 2 (Homo sapiens) (O00292 whole entry, looked up): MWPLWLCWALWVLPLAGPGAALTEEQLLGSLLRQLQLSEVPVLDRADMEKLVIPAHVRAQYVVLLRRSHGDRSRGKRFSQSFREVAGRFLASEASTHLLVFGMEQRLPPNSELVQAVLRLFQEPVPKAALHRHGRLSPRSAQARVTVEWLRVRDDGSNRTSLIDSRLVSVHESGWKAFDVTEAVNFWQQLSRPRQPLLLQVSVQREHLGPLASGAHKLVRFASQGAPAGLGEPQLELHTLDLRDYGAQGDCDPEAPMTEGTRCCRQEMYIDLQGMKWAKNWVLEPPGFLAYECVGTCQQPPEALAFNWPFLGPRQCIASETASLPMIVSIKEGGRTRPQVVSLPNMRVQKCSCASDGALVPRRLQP
# [14] = target: Calmodulin-1 (Homo sapiens) (UniProt P0DP23); test: small molecules binding calmodulin-1 with EGTA – biochemical, small-molecule microarray, Cy5-labelled CALM1, profiling panel (AID 1111); details: Cy5-CALM1 binding fluorescence, higher = more signal;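 note: labelled calmodulin applied in Tris saline Tween buffer holding calcium plus EGTA and DTT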
# [15] = target: Calmodulin-1 (Homo sapiens) (UniProt P0DP23); test: small molecules binding Ca-loaded calmodulin-1 – biochemical, small-molecule microarray, Cy5-labelled CALM1, plus calcium, artefact control for SMM control-protein annotation, profiling panel (AID 1112); details: Cy5-CALM1 binding fluorescence, higher = more signal;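 note: score merges spot fluorescence with signal to noise from triplicate slides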
# [16] = probe aWnt5a binding to arrayed compounds – biochemical, biotinylated probe, 635/667 nm fluorescence, primary screen (AID 1113); details: small-molecule microarray, higher = more signal;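 note: score merges 667 nm fluorescence intensity with signal-to-noise per printed feature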
# [17] = probe aShh binding to arrayed compounds – biochemical, biotinylated probe, 635/667 nm fluorescence, primary screen (AID 1114); details: small-molecule microarray, higher = more signal;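 note: probe is biotin-labelled aShh protein from a stem cell growth factor screen; measures binding of labelled protein to compounds printed on the slide; score merges feature fluorescence at 667 nm with signal-to-noise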
# [18] = probe aNog binding to arrayed compounds – biochemical, biotinylated probe, 635/667 nm fluorescence, primary screen (AID 1115); details: small-molecule microarray, higher = more signal;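 note: probe is biotinylated aNog protein used at 0.15 µg/mL for 1 h at 4 C; z-score combines 667 nm fluorescence of each spot with its signal to noise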
# [19] = target: Torsin-1A-interacting protein 1 (Homo sapiens) (UniProt Q5JTV8); test: compound microarray binding of lysate hLAP1 – cell lysate, small-molecule microarray, COS7 lysate, 635/667 nm fluorescence, primary screen (AID 1116); details: 635 nm fluorescence, higher = more signal
# Chain of Torsin-1A-interacting protein 1 (Homo sapiens) (Q5JTV8 whole entry, looked up): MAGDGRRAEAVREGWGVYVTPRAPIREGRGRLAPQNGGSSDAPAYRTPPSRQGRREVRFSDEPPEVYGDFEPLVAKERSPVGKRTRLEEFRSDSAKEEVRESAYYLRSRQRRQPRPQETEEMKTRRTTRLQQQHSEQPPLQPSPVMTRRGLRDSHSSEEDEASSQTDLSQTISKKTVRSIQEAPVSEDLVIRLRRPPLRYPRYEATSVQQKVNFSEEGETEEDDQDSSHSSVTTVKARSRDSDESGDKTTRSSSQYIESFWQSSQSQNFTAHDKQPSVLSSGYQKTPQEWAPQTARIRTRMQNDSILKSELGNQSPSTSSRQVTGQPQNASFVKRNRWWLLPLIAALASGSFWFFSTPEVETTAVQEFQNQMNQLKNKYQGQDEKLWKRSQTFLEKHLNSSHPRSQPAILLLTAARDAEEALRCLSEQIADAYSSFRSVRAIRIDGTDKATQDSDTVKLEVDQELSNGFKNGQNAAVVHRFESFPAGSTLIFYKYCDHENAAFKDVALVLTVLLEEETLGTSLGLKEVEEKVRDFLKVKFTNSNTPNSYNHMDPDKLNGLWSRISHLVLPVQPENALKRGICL
# [20] = target: Alpha-bungarotoxin (Bungarus multicinctus) (UniProt P60615); test: compounds binding labelled alpha-BTX control protein – biochemical, small-molecule microarray, Alexa647 label, 635/667 nm fluorescence, artefact control for SMM control protein annotation, profiling panel (AID 1117); details: alpha-BTX-A647 binding fluorescence, higher = more signal
# Chain of Alpha-bungarotoxin (Bungarus multicinctus) (P60615 whole entry, looked up): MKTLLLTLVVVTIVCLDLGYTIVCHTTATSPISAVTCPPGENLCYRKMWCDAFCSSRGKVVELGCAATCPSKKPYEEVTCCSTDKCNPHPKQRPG
SMILES,composite z-score [1],composite z-score [2],composite z-score [3],z-score [4],composite z-score [5],composite z-score [6],composite z-score [7],composite z-score [8],composite z-score [9],composite z-score [10],composite z-score [11],z-score [12],composite z-score [13],composite z-score [14],composite z-score [15],composite z-score [16],composite z-score [17],composite z-score [18],composite z-score [19],composite z-score [20]
COC(=O)[C@@]1(Cc2ccc(F)cc2)[C@H]2c3cc(C(=O)N(C)C)n(Cc4ccc(Cl)c(C(F)(F)F)c4)c3C[C@H]2CN1C(=O)c1ccccc1,0.546,1.6,1.46,-2.25 (inactive),0.336,1.31,0.175,0.923,-0.473,0.651,0.199,-2.11,-0.401,2.75,1.63,-0.101,-0.0578,-0.222,2.41,2.36
CO[C@H]1O[C@H](CO)[C@@H](OC(=O)Nc2ccccc2)[C@H](OC(=O)Nc2ccccc2)[C@@H]1OC(=O)Nc1ccccc1,1.48,-0.136,-0.103,-1.29 (inactive),1.44,1.3,1.12,1.11,0.439,0.0784,1.39,-1.93,0.179,0.928,-0.136,0.111,-0.0793,-0.541,0.835,0.796
O=C1C2C=CC(C(O)c3cccc4ccccc34)N(Nc3ccccc3F)C2C(=O)N1c1ccccc1 (stereo not given),0.927,0.977,1.02,-0.05 (inactive),0.606,1.18,0.172,0.79,-0.311,0.723,1.45,-0.69,0.264,1.84,0.895,0.0554,0.14,0.737,1.4,2.15
COC(=O)[C@@]1(Cc2ccc(F)cc2)[C@H]2c3cc(C(=O)N4CCCC4)n(CCCNc4ncc(C(F)(F)F)cc4Cl)c3C[C@H]2CN1C(=O)c1ccccc1,0.913,1.43,1.05,-2.38 (inactive),0.137,-0.548,0.23,-0.142,-0.808,1.17,1.39,-1.48,-0.386,1.59,0.868,-0.0107,0.831,1.37,0.679,0.493
COCCOC(=O)N1C(=O)[C@@]2(c3ccccc31)[C@H](c1ccc(O)cc1)N1[C@H](c3ccccc3)[C@H](c3ccccc3)OC(=O)[C@H]1[C@@H]2C(=O)Nc1nc2ccccc2s1,1.39,-0.0358,-0.167,-1.3 (inactive),0.724,1.05,0.252,0.542,0.39,0.0446,1.19,-0.993,0.118,1.29,0.501,-0.0276,0.249,0.0308,1.33,1.87
C=C(/C(=C/C[C@H](OC(C)=O)c1ccccc1OCCO)c1cnc2ccccc2c1)C(C)C,1.55,0.955,-0.269,0.0118 (inactive),0.53,0.311,-0.306,1.04,0.304,1.87,0.101,-2.42,-0.0274,0.361,-0.378,-0.034,0.184,-0.036,0.327,1.19

# — PubChem BioAssay
